# The supplement of paper PMC10849652
# The full data set covers some 7,900 targets. This sample favours those with a hit. About 0.6% of all pairs of compound and target were hits. A number with no mark means an inactive call.
# Key:
# Test in all cases: log2 fold change, soluble protein after heating vs DMSO (PISA); higher = thermal stabilisation; K562 cells, 10 uM, 30 min; active = over 0.2 and 3.5 SD of the protein, either way, in both replicates (recomputed)
# erlotinib = compound: C#Cc1cccc(Nc2ncnc3cc(OCCOC)c(OCCOC)cc23)c1 [erlotinib]
# Summary of the method: (§1)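 K562 cells at 2×10^6 cells/mL were treated for 30 min with 10 μM compound, and aliquots were heated for 3 min over 48°C-58°C before pooling. Extraction used PBS with 0.5% NP-40 at 4°C, and soluble protein was the supernatant after 21,000xg for 90 min, measured by TMTpro 16plex LC-MS/MS with channel sums equalised. Thermal stability values, relative to control samples and from duplicates, are log2 fold changes.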
# [1] = compound: C/C(=N\NC(=O)C1=CC(=CC=C1)S(=O)(=O)N2CCOCC2)/C3=C(C=CC(=C3)Cl)O
# Summary of the method: as §1
# [2] = compound: C1=CC(=C(C=C1Cl)C2=NC3=NC=CN=C3C(=N2)NC4=CC=NC=C4)F
# Summary of the method: as §1
# [3] = compound: C1=CC(=CC=C1C2=NC3=C(N2)C=C(C=C3)C(=O)N)OC4=CC=C(C=C4)Cl
# Summary of the method: as §1
# [4] = compound: C1=CC2=C(C=CC(=C2)/C=C\3/C(=O)NC(=NCC4=CC=CS4)S3)N=C1
# Summary of the method: as §1
# [5] = compound: C1=CC2=NC=CN=C2C=C1/C=C/3\C(=O)NC(=O)S3
# Summary of the method: as §1
# [6] = compound: C1=CC=C(C=C1)C2=NC(=C(N2)C3=CC=NC=C3)C4=CC(=C(C=C4)Cl)O
# Summary of the method: as §1
# [7] = compound: C1=CC=C2C(=C1)C3=NNC4=CC=CC(=C43)C2=O
# Summary of the method: as §1
# [8] = compound: C1CCN(C1)C(=O)NC2=CC=CC(=C2)NC3=NC=C(C(=N3)NCCC4=CN=CN4)Br
# Summary of the method: as §1
# [9] = compound: C1CN(CCC1(CC2=CC=C(C=C2)Cl)N)C3=NC=NC4=C3C=CN4
# Summary of the method: as §1
# IRAK-1-4 Inhibitor I = compound: C1COCCN1CCN2C3=CC=CC=C3N=C2NC(=O)C4=CC(=CC=C4)[N+](=O)[O-] [IRAK-1-4 Inhibitor I]
# Summary of the method: as §1
# ibrutinib = compound: C=CC(=O)N1CCC[C@@H](n2nc(-c3ccc(Oc4ccccc4)cc3)c3c(N)ncnc32)C1 [ibrutinib]
# Summary of the method: as §1
# [10] = compound: CC(=O)c1cnc2ccc(-c3cc(Cl)c(O)c(Cl)c3)nc2c1N[C@H]1CC[C@H](CN(C)C)CC1
# Summary of the method: as §1
# ralimetinib = compound: CC(C)(C)Cn1c(N)nc2ccc(-c3[nH]c(C(C)(C)C)nc3-c3ccc(F)cc3)nc21 [ralimetinib]
# Summary of the method: as §1
# [11] = compound: CC(C)(O)CC(=O)NCCn1ccc2ncnc(Nc3ccc(Oc4cccc(C(F)(F)F)c4)c(Cl)c3)c21
# Summary of the method: as §1
# [12] = compound: CC(C)C1=C2N=C(C=C(N2N=C1)NCC3=CC=CC=C3)NCCCCCCN
# Summary of the method: as §1
# [13] = compound: CC(C)C[C@@H](C=O)NC(=O)[C@H](CC(C)C)NC(=O)[C@H](CC(C)C)NC(=O)OCc1ccccc1
# Summary of the method: as §1
# pinometostat = compound: CC(C)N(C[C@H]1O[C@@H](n2cnc3c(N)ncnc32)[C@H](O)[C@@H]1O)[C@H]1C[C@@H](CCc2nc3cc(C(C)(C)C)ccc3[nH]2)C1 [pinometostat]
# Summary of the method: as §1
# [14] = compound: CC1=C(C(CC(=O)N1)C2=CC=C(C=C2)C(F)(F)F)C(=O)NC3=C(C=C4C(=C3)C=NN4)F
# Summary of the method: as §1
# [15] = compound: CC1=C(C2=C(C=C1)C(=O)C3=CC=CC=C3N2CCCN)C
# Summary of the method: as §1
# Sequence of UniProt Q9Y6Y8 (Q9Y6Y8 whole entry, looked up): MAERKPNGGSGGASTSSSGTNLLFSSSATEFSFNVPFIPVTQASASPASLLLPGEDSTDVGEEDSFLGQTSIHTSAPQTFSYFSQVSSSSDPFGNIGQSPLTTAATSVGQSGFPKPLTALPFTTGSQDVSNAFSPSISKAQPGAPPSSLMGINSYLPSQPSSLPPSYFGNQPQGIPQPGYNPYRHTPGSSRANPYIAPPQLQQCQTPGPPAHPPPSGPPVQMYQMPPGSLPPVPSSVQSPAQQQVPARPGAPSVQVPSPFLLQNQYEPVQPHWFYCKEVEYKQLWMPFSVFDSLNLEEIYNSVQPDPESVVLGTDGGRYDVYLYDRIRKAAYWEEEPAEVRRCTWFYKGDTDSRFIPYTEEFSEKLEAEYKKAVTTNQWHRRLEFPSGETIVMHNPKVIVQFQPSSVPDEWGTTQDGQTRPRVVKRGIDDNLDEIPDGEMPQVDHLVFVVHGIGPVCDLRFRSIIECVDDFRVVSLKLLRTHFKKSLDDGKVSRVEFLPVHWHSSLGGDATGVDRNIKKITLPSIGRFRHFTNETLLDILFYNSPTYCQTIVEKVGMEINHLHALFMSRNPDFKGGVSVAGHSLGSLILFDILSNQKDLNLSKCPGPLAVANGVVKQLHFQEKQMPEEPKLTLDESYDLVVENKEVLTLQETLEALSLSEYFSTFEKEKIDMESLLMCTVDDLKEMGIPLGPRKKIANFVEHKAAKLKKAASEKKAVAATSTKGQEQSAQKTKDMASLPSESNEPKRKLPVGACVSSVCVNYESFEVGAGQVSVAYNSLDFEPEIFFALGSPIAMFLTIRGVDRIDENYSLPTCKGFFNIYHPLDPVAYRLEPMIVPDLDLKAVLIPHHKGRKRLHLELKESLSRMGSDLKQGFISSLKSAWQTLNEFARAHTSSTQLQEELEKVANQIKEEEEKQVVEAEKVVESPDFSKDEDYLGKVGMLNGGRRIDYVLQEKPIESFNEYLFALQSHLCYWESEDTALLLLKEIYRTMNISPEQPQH
# Sequence of UniProt Q9NR46 (Q9NR46 whole entry, looked up): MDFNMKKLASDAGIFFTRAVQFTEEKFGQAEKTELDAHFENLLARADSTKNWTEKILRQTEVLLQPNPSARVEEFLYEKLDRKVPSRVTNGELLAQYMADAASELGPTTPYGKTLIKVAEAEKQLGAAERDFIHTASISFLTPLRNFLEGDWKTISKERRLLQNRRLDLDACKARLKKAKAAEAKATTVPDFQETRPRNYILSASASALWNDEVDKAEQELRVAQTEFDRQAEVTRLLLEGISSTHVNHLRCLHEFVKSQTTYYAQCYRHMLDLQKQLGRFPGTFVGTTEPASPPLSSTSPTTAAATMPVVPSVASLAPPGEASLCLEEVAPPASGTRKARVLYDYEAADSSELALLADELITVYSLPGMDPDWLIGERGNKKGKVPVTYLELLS
# Sequence of UniProt Q53H47 (Q53H47 whole entry, looked up): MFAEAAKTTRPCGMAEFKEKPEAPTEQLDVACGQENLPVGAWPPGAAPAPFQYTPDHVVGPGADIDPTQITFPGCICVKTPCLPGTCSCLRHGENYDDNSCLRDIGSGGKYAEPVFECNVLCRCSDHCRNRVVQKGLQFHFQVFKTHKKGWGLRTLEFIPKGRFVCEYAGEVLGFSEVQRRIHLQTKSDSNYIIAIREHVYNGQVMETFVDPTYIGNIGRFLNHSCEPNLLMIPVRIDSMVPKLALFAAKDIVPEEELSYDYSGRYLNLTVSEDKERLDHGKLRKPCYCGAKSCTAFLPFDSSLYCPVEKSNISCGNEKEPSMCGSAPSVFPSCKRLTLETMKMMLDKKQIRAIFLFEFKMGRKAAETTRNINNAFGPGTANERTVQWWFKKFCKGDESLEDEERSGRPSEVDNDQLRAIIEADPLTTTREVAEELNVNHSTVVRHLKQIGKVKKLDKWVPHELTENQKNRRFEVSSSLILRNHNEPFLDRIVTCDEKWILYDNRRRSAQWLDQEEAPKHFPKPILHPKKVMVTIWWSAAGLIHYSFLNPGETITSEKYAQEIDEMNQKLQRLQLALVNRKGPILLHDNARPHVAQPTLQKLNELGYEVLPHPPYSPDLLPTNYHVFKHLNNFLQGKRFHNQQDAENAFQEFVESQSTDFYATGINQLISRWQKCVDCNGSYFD
# Sequence of UniProt Q9BUV8 (Q9BUV8 whole entry, looked up): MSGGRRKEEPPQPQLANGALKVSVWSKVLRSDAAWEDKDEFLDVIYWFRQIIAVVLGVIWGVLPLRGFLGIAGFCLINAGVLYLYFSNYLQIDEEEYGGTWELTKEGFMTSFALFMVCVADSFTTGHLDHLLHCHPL
# Sequence of UniProt O43819 (O43819 whole entry, looked up): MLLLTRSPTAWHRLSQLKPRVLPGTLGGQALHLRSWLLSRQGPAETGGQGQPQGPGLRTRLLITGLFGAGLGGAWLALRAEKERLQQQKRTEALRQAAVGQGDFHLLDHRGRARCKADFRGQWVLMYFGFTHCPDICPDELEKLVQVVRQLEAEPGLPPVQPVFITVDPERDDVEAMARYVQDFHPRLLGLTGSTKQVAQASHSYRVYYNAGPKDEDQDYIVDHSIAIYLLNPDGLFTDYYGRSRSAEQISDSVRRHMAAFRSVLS
# Sequence of UniProt Q13796 (Q13796 whole entry, looked up): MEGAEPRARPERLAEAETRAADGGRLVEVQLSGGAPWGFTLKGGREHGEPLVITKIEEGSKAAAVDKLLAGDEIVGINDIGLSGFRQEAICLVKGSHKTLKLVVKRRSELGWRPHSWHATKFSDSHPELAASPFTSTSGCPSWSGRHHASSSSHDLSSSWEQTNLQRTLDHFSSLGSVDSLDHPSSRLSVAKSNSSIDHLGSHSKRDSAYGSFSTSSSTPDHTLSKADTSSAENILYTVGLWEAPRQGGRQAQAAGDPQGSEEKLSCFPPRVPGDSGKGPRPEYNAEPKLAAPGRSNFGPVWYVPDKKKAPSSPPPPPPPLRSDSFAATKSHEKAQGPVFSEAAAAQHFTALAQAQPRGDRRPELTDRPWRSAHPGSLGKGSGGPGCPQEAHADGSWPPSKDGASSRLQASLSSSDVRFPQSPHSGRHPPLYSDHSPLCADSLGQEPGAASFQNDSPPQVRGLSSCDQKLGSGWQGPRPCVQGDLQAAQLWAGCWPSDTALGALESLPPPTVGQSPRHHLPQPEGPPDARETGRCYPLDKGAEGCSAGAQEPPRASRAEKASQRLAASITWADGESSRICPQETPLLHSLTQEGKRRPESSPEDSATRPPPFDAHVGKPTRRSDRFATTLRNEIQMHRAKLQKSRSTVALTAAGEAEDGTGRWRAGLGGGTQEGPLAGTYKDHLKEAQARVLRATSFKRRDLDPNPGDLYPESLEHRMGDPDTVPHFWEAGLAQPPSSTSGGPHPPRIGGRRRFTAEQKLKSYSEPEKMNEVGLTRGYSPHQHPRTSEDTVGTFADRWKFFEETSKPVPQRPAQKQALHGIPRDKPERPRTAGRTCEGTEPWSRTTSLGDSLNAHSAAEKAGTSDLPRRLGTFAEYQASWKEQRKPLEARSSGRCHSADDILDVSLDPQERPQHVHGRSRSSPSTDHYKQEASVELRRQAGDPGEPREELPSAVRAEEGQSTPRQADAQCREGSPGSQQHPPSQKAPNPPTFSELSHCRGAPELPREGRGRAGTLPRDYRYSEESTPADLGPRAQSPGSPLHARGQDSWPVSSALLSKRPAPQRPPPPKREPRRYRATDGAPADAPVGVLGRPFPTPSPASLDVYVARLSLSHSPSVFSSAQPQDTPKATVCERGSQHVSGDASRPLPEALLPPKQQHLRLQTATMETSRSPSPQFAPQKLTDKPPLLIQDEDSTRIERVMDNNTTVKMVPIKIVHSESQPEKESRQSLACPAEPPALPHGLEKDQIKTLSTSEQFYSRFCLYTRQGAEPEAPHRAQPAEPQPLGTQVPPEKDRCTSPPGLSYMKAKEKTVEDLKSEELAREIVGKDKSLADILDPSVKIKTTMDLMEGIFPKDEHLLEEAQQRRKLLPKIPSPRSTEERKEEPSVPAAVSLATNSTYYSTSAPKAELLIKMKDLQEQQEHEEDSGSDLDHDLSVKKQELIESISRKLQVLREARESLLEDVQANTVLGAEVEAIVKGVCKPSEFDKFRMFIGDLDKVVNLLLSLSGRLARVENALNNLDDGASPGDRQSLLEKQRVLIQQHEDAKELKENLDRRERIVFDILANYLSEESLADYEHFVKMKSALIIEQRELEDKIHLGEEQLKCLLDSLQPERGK
# Sequence of UniProt Q9H082 (Q9H082 whole entry, looked up): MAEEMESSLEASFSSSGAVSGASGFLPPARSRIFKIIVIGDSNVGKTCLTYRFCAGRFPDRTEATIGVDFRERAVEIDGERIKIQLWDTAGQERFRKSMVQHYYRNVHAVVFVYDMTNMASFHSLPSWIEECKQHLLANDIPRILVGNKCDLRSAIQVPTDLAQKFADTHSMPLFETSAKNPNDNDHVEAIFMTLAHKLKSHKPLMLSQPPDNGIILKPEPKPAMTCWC
# Sequence of UniProt Q14493 (Q14493 whole entry, looked up): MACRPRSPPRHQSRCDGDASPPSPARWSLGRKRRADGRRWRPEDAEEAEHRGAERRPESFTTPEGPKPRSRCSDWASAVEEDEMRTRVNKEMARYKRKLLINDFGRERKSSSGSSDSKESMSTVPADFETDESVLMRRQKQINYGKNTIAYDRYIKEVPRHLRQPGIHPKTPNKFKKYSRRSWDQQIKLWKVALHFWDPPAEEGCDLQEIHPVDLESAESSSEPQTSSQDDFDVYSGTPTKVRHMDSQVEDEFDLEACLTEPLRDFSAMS
# Sequence of UniProt Q96IZ7 (Q96IZ7 whole entry, looked up): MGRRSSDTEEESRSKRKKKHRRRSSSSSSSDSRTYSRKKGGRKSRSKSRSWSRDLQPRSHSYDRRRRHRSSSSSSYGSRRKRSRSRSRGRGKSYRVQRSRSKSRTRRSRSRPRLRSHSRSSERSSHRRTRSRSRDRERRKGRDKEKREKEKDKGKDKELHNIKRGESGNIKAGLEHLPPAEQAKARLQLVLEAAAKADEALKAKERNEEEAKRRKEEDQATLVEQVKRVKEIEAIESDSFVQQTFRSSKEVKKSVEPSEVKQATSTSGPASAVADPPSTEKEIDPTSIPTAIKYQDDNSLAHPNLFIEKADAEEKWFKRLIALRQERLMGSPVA
Target,log2 fold change (erlotinib),log2 fold change [1],log2 fold change [2],log2 fold change [3],log2 fold change [4],log2 fold change [5],log2 fold change [6],log2 fold change [7],log2 fold change [8],log2 fold change [9],log2 fold change (IRAK-1-4 Inhibitor I),log2 fold change (ibrutinib),log2 fold change [10],log2 fold change (ralimetinib),log2 fold change [11],log2 fold change [12],log2 fold change [13],log2 fold change (pinometostat),log2 fold change [14],log2 fold change [15]
SEC23IP (UniProt Q9Y6Y8),0.03,0.022,-0.013,-0.037,0.028,0.229,-0.023,-0.027,-0.008,-0.061,-0.007,-0.023,-0.048,-0.004,-0.119,-0.252 (active),0.006,0.032,0.059,-0.011
SLBP (UniProt Q14493),0.006,0.03,-0.058,0.019,-0.111,0.035,0.005,0.008,0.008,-0.039,-0.123,-0.162,-0.38 (active),-0.068,-0.09,-0.206,0.162,-0.034,0.098,-0.126
SEPTIN5 (UniProt G3XAH0),0.009,-0.251,0.146,0.076,-0.022,-0.035,0.014,-0.24,0.009,0.049,,0.018,0.123,-0.056,-0.133,0.092,-0.009,,-0.003,0.027
SCPEP1 (UniProt Q9HB40),-0.002,0.017,0.064,0.015,-0.024,0.058,-0.013,0.017,-0.012,0.079,0.044,0.072,-0.008,-0.005,-0.038,-0.5 (active),0.007,-0.032,-0.006,0.073
"SART3, A0A499FI31",-0.034,0.058,0.102,0.032,0.032,0.084,-0.004,-0.045,-0.078,-0.014,-0.021,-0.017,0.062,0.002,-0.033,-0.379 (active),-0.051,-0.025,0.021,-0.377 (active)
SCAMP2 (UniProt O15127),0.014,0.141,0.081,0.011,-0.154,0.063,0.055,0.057,-0.116,0.087,,0.09,0.08,-0.019,0.013,0.003,0.036,,-0.093,-0.066
SCO2 (UniProt O43819),0.092,0.012,0.055,0.048,0.243,-0.054,0.017,0.163,-0.042,0.101,0.02,0.014,-0.06,0.142,-0.154,-0.071,0.024,0.054,,0.07
SHROOM2 (UniProt Q13796),0.266,-1.03 (active),0.095,-0.361,0.069,-0.021,,0.013,-0.027,0.303,0.236,0.065,0.137,,0.009,0.155,,-0.182,-0.015,0.072
SETMAR (UniProt Q53H47),0.004,-0.044,0.046,-0.018,0.133,-0.029,-0.01,0.008,-0.031,-0.248,0.093,-0.04,-0.135,-0.025,0.047,0.227,-0.061,0.078,0.012,0.509 (active)
SH3GLB2 (UniProt Q9NR46),0.048,0.081,-0.044,-0.021,0,0.01,-0.033,-0.021,-0.022,-0.013,0.028,0.004,-0.047,0.033,0.028,-0.27 (active),0.066,-0.004,0.001,-0.021
SF3B5 (UniProt Q9BWJ5),-0.088,-0.04,0.319,0.051,0.023,0.199,,0.107,-0.104,-0.002,0.055,0.127,-0.067,,-0.224,0.118,,0.045,0.011,0.156
RAB5IF isoform 5 (UniProt Q9BUV8),0.071,0.093,0.098,0.055,-0.061,0.112,0.373 (active),0.036,0.027,0.267,-0.082,0.031,0.048,0.3,0.021,-0.187,-0.143,-0.105,-0.12,-0.036
SIDT2 isoform 2 (UniProt Q8NBJ9),0.007,0.026,-0.027,0.004,0.042,0.087,-0.053,0.038,0.002,0.053,-0.017,0.123,-0.039,-0.143,-0.021,-0.353 (active),0,0.271,0.009,0.005
RAB33B (UniProt Q9H082),0.059,0.031,0.028,-0.029,-0.08,-0.012,-0.079,0.025,-0.016,0.118,0.072,0.016,-0.019,-0.092,0.027,0.113,0.112,-0.015,-0.011,-0.002
RSRC1 (UniProt Q96IZ7),0,0.135,-0.148,0.071,-0.033,-0.057,-0.026,-0.073,0.016,-0.1,-0.062,0.034,-0.178,-0.01,0.056,-0.071,0.009,-0.017,-0.012,0.047
